This is a sample that favours compounds with a hit; in the whole collection about 0.4% have one here.
GLA spleen mod – inhibits or activates alpha-galactosidase in human spleen homogenate; P06280; human spleen homogenate, 4MU-alpha-Gal fluorescence, 40 min; Potency, µM (titrated, usually from 80 µM), for the others: at the top dose activity change, negative = inhibition, hits mostly inhibitors; 240,000 compounds, 0.008% hits; AID 2107;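 further: potency means the concentration at half of the fitted maximal effect; 0% = enzyme with vehicle and -100% = no enzyme basal signal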
Target sequence (P06280 32-429 limits assumed): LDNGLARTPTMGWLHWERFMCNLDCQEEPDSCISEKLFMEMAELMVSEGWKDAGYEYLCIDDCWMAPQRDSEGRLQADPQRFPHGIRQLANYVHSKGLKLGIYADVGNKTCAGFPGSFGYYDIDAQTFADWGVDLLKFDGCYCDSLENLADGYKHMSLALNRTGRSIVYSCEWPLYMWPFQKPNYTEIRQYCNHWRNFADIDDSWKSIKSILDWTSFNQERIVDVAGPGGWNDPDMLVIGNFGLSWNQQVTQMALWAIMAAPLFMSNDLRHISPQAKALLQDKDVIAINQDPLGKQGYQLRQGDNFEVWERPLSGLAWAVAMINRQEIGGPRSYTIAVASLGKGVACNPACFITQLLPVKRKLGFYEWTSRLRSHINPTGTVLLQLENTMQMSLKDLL
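Spleen homogenate 1 ug + cpd (titration) + 4-MU-alpha-D-galactopyranoside 1 mM; 37C 40 min; 50 mM citrate/phosphate pH 5.0, 0.01% Tween-20; stop pH 10; fluorescence 365/440; AC50 via Hill.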
GAA inh – inhibitors of human lysosomal alpha-glucosidase; purified human GAA, 4-MU-alpha-glucoside fluorescence; 200,000 compounds, 0.005% hits; P10253; Potency, µM (series often up to 76.9 µM), for the others: at the highest dose activity change, negative = inhibition, most hits filed as inhibitors;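 further: potency means the concentration at half of the fitted maximal effect; plate controls were uninhibited enzyme wells for no effect and no-enzyme background for full effect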
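Activity normalized between no-enzyme (basal) and enzyme-only wells. Conditions: 4 nM human enzyme, 400 uM fluorogenic substrate, citrate/phosphate pH 5.0 with Tween-20, 20 min room temperature, compounds up to 77 uM.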
GLA inh pH 4.5 – blocks human alpha-galactosidase A at pH 4.5; P06280; purified enzyme, 4-MU-alpha-Gal fluorescence, pH 4.5; activity change, negative = inhibition, % at 105 µM; 230,000 tested, under 10 active; AID 1467;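 further: 0% = full activity with enzyme and -100% = basal without enzyme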
aGlu spleen mod – inhibits or activates alpha-glucosidase in human spleen homogenate. P10253. Potency, µM (titrated, usually from 79.9 µM), for the others: at the top dose activity change, negative = inhibition, actives largely listed as inhibitors. 240,000 compounds, 0.006% hits. human spleen homogenate, 4-MU-alpha-glucoside fluorescence. AID 2112;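 further: potency means the concentration at half of the fitted maximal effect; 0% = enzyme with vehicle and -100% = no enzyme basal signal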
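Human spleen homogenate (1 ug) incubated with compounds and 1 mM 4-methylumbelliferyl-alpha-D-glucopyranoside in pH 5.0 citrate/phosphate buffer, 37 C, 40 min. Stopped at pH 10; 4-MU fluorescence (Ex 365/Em 440 nm); AC50 by Hill fit.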
GAA glycogen – GAA glycogen-cleavage inhibition or activation; AID 2100; recombinant GAA, glycogen substrate, Amplex Red glucose oxidase fluorescence; 300,000 compounds, 0.38% hits; P10253; Potency, µM (series often up to 76.4 µM), inactives show at the top dose activity change, negative = inhibition, hits mostly inhibitors;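 further: potency means the concentration at half of the fitted maximal effect; 0% = full enzyme reaction and -100% = no-enzyme basal signal; the screen sought inhibitors and activators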
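Natural-substrate format: glycogen cleavage by 4 nM human enzyme, glucose read by Amplex Red coupling (Ex 573, Em 610 nm). Normalized to enzyme and no-enzyme controls.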
Starred values were filed as active, the others as inactive; ? = inconclusive; . = no result given; ! = not confirmed by another sample; [ ] = another dose, or the depositor's remark. The call rests on the fitted dose curve; in most records, active means well fitted curve in the direction sought with a large enough effect; inconclusive means small, poorly fitted or top-dose-only effect, or another doubt; inactive means no such curve, though single readings can be large; an effect the other way counts as inactive or inconclusive.

SMILES | GLA spleen mod | GAA inh | GLA inh pH 4.5 | aGlu spleen mod | GAA glycogen
Nc1n[nH]c2cc(=O)n(-c3cccc(C(F)(F)F)c3)nc12 | 3% | -10% | -2 | -19% | 32µM*
COC(=O)CSc1cc([N+](=O)[O-])ccc1NC(=O)OC | 35µM* | ? | 5 | -24% | 5%
Cc1nnc(N/N=C/c2c(O)n(-c3cccc(C(F)(F)F)c3)c(=O)c3ccccc23)[nH]c1=O | -7% | -2% | -4 | -3% | 25µM*
N#C/C(=C\c1cc(Cl)c(OCc2ccc(Cl)cc2)c(Cl)c1)C(N)=O | -3% | . | -9 | 1% | 1%
Cc1ccc2nc(-c3cccnc3)c(Nc3ccc(C(C)C)cc3)n2c1 | . | . | . | . | -9%[76.3 µM]
Oc1ccc(NC(=S)Nc2ccccc2)cc1 | 2% | 3% | 22 | -2% | 11µM*!
C(=N\Nc1nc2ccccc2[nH]1)/c1cccs1 | 16% | -3% | -4 | 7% | ?
C/C(CC(=O)Nc1ccccc1[N+](=O)[O-])=N\NC(=O)COc1ccccc1C | 5% | -3% | -29 | -3% | -23%
COC(=O)c1ccc(N2C(=O)CC(SCCN)C2=O)cc1 (stereo not given) | 5% | -6% | 8 | 4% | 2%
COc1cc(-c2nc3cnccn3c2Nc2ccc(C)cc2)ccc1O | 1% | -1% | 0 | -4% | 11µM*
COc1ccc(NCc2ccc(OC)c(Cn3ccnc3)c2)c(OC)c1 | . | . | . | . | 7µM*
Nc1cc(CN2C(=O)c3ccccc3C2=O)cc(Cl)c1O | 3% | -6% | -7 | 1% | 7.9µM*
c1ccc(COc2ccc(CN3CCN(c4ccccn4)CC3)cc2)cc1 | 2% | 0% | 0 | 4% | -9%
Cc1ccn2c(Nc3ccc4c(c3)OCO4)c(-c3ccc(O)cc3)nc2c1 | 3% | . | -1 | -1% | 11µM*
CCOc1ccc(CCNC(=O)c2nnn(CC(=O)Nc3ccc(OC)c(OC)c3)c2N)cc1OCC | . | . | . | . | 3%[76.3 µM]
Cc1nn(-c2ccccc2)c(C)c1-c1nnc(C(F)(F)F)o1 | . | . | . | . | -11%
Cc1c(N=Cc2ccc(-c3ccc(Cl)cc3)o2)c(=O)n(-c2ccccc2)n1C | -7% | -7% | -1 | 2% | -11%
O=C(O)c1cc(NCc2ccc3c(c2)OCO3)ccc1N1CCOCC1 | 8% | -1% | 5 | 5% | 5µM*
Cc1ccc(C2CC(=O)Oc3cc4c(cc32)OCO4)cc1 (stereo not given) | -4%[119 µM] | . | -4 | -2%[119 µM] | .
CN(Cc1cccs1)c1nc(-c2cccnc2)nc2ccccc12 | 4% | -7% | 1 | 8% | -6%
CN(C)c1cc(Cl)c2nonc2c1N | -7% | . | 2 | 2% | 13µM*
CCOc1cc(C2C3=C(CCCC3=O)NC3=C2C(=O)CCC3)cc(Cl)c1O | -7% | -4% | -4 | -12% | 35µM*
CC(C)(C)C(=O)/C=C/Nc1ccccc1O | 11% | 2% | 4 | 0% | 14µM*
CCOC(=O)c1[nH]c2ccc(OC)cc2c1NS(=O)(=O)c1ccc(OC)cc1OC | -6% | -1% | 2 | -11% | 13µM*
O=C1c2cccc3cccc(c23)C(=O)N1CC1CCN(CC(O)COc2ccc3ccccc3c2)CC1 (stereo not given) | -8% | -1% | 5 | -16% | 25µM*
SMILES | GLA spleen mod | GAA inh | GLA inh pH 4.5 | aGlu spleen mod | GAA glycogen
COc1ccc(Nc2c3c(nc4ccc(NC(=O)/C=C/c5cc(OC)c(OC)c(OC)c5)cc24)CCCC3)cc1OC | . | . | . | . | -13%[76.3 µM]
O=C(CSc1nc2ccccc2o1)N/N=C/c1ccc(O)c(O)c1 | 11% | . | 2 | -2% | ?
CC(=O)N1CCN(c2ccc(NCc3ccc(C)s3)cc2)CC1 | -3% | -2%[15.4 µM] | 2 | -7% | 16µM*
O=C(O)c1cccc(N/N=C/c2cccc3ccccc23)c1 | . | . | . | . | 32µM*
CCOc1ccc(NC(=O)c2noc3c2CSc2ccccc2-3)cc1 | . | . | . | . | 16%[76.3 µM]
CCN1CCN(CC(=O)Nc2cccc(C)c2C)C(=O)C1=O | 4% | 1% | -12 | 2% | -13%
Oc1ccc(/C=N/N2CCN(C3c4ccccc4-c4ccccc43)CC2)cc1O | 0% | . | -8 | 0% | 10µM*
C1=Cc2ccccc2Nc2ccccc21 | 4% | . | 1 | -9% | 16µM*
O=C(O)Cc1ccc2ocnc2c1 | 4% | 2% | -1 | -6% | 22µM*
O=c1[nH]c2ccc(NCc3ccc(-c4ccc(Cl)cc4)o3)cc2[nH]1 | . | . | . | . | -25%[76.3 µM]
Brc1csc(/C=N/Nc2nc3ccccc3s2)c1 | 1% | -2% | -8 | -2% | ?
O=C(O)CCc1ccc(S(=O)(=O)N2CCOCC2)cc1 | -1% | ? | -2 | ? | -9%
Cc1[nH]c2ccccc2c1/C=N/NC(=S)NC(C)C | 6% | 2% | -17 | 4% | 7.9µM*
N=c1c(S(=O)(=O)c2ccc(Cl)cc2)cc2c(=O)n3ccccc3nc2n1C1CCCC1 | . | . | . | . | -5%[76.3 µM]
Cc1ccccc1Nc1nc(NCc2ccco2)c2ccccc2n1 | -1% | -3% | 2 | -1% | -2%
Cc1c(NCc2cc(Cl)ccc2O)c(=O)n(-c2ccccc2)n1C | -2% | 11% | 6 | -3% | 13µM*
Nc1nc(N2CCN(c3ccc(Cl)cc3)CC2)n[nH]1 | 1% | 10% | -15 | -14% | ?
Cc1cc(C)cc(Nc2ccc(C(=O)O)cc2N)c1 | ? | ? | 18 | -5% | ?
CCCOc1ccc(-c2nc(C#N)c(NCCCn3ccnc3)o2)cc1 | 3% | 3% | -1 | 8% | 31µM*
COc1cc(C2C3=C(CCCC3=O)Nc3[nH]n(-c4ccccc4)c(=O)c32)ccc1O (stereo not given) | ? | 3% | -20 | -12% | 28µM*
O=C(Cc1c(F)cccc1Cl)Nc1ccccc1C(=O)N1CCOCC1 | . | . | . | . | 1%[76.3 µM]
O=S(=O)(NCc1ccco1)c1ccc(S(=O)(=O)N2CCCC2)cc1 | -18% | ? | -6 | 3% | 35µM*
CCOc1ccc(N(CC(=O)Nc2cc(C)ccc2C)S(=O)(=O)c2c(C)[nH]c(=O)[nH]c2=O)cc1 | -14% | . | -3 | -5% | -1%
CSc1ccccc1NC(=O)CN(C)CC(=O)Nc1cc(C)ccc1C | -10% | -11% | -4 | -3% | 18%
CNC(=S)NNc1nncc2ccccc12 | 2% | 14% | -8 | 4% | 10µM*
CC1=Nc2ccccc2N=C(N)C1c1ccccc1 (stereo not given) | 9% | 3% | 3 | 5% | 16µM*
CCCc1cc(=O)[nH]c(Nc2ccc(O)cc2C)n1 | . | . | . | . | 10µM*
O=c1oc2ccccc2c(Nc2ccc(O)cc2)c1[N+](=O)[O-] | -2% | -7% | 6 | -10% | 3.5µM*
CCOc1ccc(NC(=O)N(CCN2CCOCC2)Cc2ccc3c(c2)CCCN3CC)cc1 | 17% | 0% | 8 | -14% | 8.9µM*
